Measurements published in the supplement of paper PMC12645437, “Orthogonal IMiD-Degron Pairs Induce Selective Protein Degradation in Cells” (ACS Chemical Biology, 2025).
The full ranking holds about 8,300 sequences; the median of “log2 fold change of degron read counts, EGFP-low vs EGFP+ sorted cells (limma voom), compound-induced degradation” is about -1.1, and the highest 2% start at about 3.2. This excerpt belongs to a sample that is enriched for the highest values.

Target: T1, CRBN, Q96SW2
T1 chain: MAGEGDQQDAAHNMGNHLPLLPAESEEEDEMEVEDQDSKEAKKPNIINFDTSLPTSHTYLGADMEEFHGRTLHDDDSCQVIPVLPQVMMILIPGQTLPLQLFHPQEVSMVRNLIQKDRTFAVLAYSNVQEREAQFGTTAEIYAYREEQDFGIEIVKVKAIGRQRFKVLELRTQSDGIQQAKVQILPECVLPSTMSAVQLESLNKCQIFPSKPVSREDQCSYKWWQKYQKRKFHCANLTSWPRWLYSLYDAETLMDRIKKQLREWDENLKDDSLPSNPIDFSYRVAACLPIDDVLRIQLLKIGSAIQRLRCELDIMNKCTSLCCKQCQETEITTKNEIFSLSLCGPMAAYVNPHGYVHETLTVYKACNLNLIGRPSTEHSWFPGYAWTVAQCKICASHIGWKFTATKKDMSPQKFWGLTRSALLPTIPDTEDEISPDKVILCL
Experiment: log2 fold change of degron read counts, EGFP-low vs EGFP+ sorted cells (limma voom), compound-induced degradation; higher = more compound-induced degradation of the degron-EGFP fusion; degrons are variants of IKZF1/3 zinc finger 2; compound dose not given here
Settings: Jurkat, 18 h
Method: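 Pooled library of 8380 IKZF3 ZF2 degron mutants (positions 146-167 varied within the IKZF3 130-189 degron; only the varied core is printed, flanks not printed) fused to EGFP with IRES-mCherry, lentivirally expressed in Jurkat cells. mCherry+ cells were treated with one IMiD compound for 18 h (dose not stated) and FACS-sorted into EGFP-low and EGFP+ populations. Degron sequences were counted by NGS, and log2FC (EGFP-low vs EGFP+) was estimated by limma voom over 3 biological replicates.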

[1] = compound: compound 19 (5-tert-butyl-thalidomide)
[2] = compound: compound 22 (5-morpholino-thalidomide)
[3] = compound: compound 33 (diphenyl IMiD analogue)
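Also: pooled lentiviral library of zinc finger degron-EGFP fusions in mCherry-positive Jurkat cells, FACS-sorted after compound exposure, with degron abundance counted by next-generation sequencing.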

Sequence | log2 fold change of degron read counts [1] | log2 fold change of degron read counts [2] | log2 fold change of degron read counts [3] | log2 fold change of degron read counts (compound: thalidomide)
LRCEICGFFCTQKGNLLRHIKL [46L_47R_49E_50I_52G_53F_54F_55C_67L_, Q9UKT9] | -0.285 | -0.446 | 0.954 | 1.12
FSCNQCGHKFTQKGNLLRHIKL [46F_47S_49N_50Q_52G_53H_54K_55F_67L_, Q9UKT9] | -2.24 | -2.55 | -2.41 | -2.6
FACEQCGAYFTQKGNLLRHIKL [46F_47A_49E_50Q_52G_53A_54Y_55F_67L_, Q9UKT9] | -0.764 | -2.44 | -1.5 | -1.62
FCCNQCGHDFTQKGNLLRHIKL [46F_47C_49N_50Q_52G_53H_54D_55F_67L_, Q9UKT9] | -2.95 | -3.42 | -3.04 | -2.8
FDCNQCGRCFTQKGNLLRHIKL [46F_47D_49N_50Q_52G_53R_54C_55F_67L_, Q9UKT9] | -2.4 | -2.73 | -2.2 | -1.93
FVCPQCGAAFTQKGNLLRHIKL [46F_47V_49P_50Q_52G_53A_54A_55F_67L_, Q9UKT9] | -1.44 | 1.34 | 1.04 | 1.46
FQCPVCGAAFTQKGNLLRHIKL [46F_47Q_49P_50V_52G_53A_54A_55F_67L_, Q9UKT9] | 2.54 | 3.1 | 2.52 | 3.69
FVCPVCGAAFTQKGNLLRHIKL [46F_47V_49P_50V_52G_53A_54A_55F_67L_, Q9UKT9] | 0.708 | 3.2 | 2.37 | 3.08
FQCPQCGAAFTQKGNLLRHIKL [46F_47Q_49P_50Q_52G_53A_54A_55F_67L_, Q9UKT9] | -0.422 | 1.04 | 0.683 | 3.27
FYCPQCGAAFTQKGNLLRHIKL [46F_47Y_49P_50Q_52G_53A_54A_55F_67L_, Q9UKT9] | 1.03 | 1.46 | 1.86 | -0.429
FICPVCGAAFTQKGNLLRHIKL [46F_47I_49P_50V_52G_53A_54A_55F_67L_, Q9UKT9] | -0.386 | 2.86 | 2.22 | 2.77
FMCPVCGAAFTQKGNLLRHIKL [46F_47M_49P_50V_52G_53A_54A_55F_67L_, Q9UKT9] | 1.72 | 2.21 | 3.08 | 2.11
FGCPVCGAAFTQKGNLLRHIKL [46F_47G_49P_50V_52G_53A_54A_55F_67L_, Q9UKT9] | 3.32 | 2.34 | 2.97 | 1.29
FECPVCGAAFTQKGNLLRHIKL [46F_47E_49P_50V_52G_53A_54A_55F_67L_, Q9UKT9] | 2.1 | -0.445 | 2.32 | 3
FWCPVCGAAFTQKGNLLRHIKL [46F_47W_49P_50V_52G_53A_54A_55F_67L_, Q9UKT9] | 3.13 | 3.69 | 2.44 | 1.11
FHCPVCGAAFTQKGNLLRHIKL [46F_47H_49P_50V_52G_53A_54A_55F_67L_, Q9UKT9] | 2.96 | 2.4 | 2.16 | 0.942

Sequence | log2 fold change of degron read counts [1] | log2 fold change of degron read counts [2] | log2 fold change of degron read counts [3] | log2 fold change of degron read counts (compound: thalidomide)
FCCPVCGAAFTQKGNLLRHIKL [46F_47C_49P_50V_52G_53A_54A_55F_67L_, Q9UKT9] | 3.16 | 2.58 | 2.48 | 2.16
FFCPICGRMFTQKGNLLRHIKL [46F_47F_49P_50I_52G_53R_54M_55F_67L_, Q9UKT9] | 0.209 | -0.113 | 0.441 | -0.935
FHCNICGAQFTQKGNLLRHIKL [46F_47H_49N_50I_52G_53A_54Q_55F_67L_, Q9UKT9] | 0.655 | 1.29 | 1.05 | -0.181
FYCEICGRCFTQKGNLLRHIKL [46F_47Y_49E_50I_52G_53R_54C_55F_67L_, Q9UKT9] | 0.939 | 0.533 | 1.13 | -0.963
FKCEQCGAVFTQKGNLLRHIKL [46F_47K_49E_50Q_52G_53A_54V_55F_67L_, Q9UKT9] | -3.73 | -2.96 | -3.73 | -3.19
FKCNQCGAVFTQKGNLLRHIKL [46F_47K_49N_50Q_52G_53A_54V_55F_67L_, Q9UKT9] | -2.58 | -2.71 | -3.07 | -2.52
LCCNQCGFACTQKGNLLRHIKL [46L_47C_49N_50Q_52G_53F_54A_55C_67L_, Q9UKT9] | -1.66 | -2.13 | -1.86 | -1.41
FICNQCGRGFTQKGNLLRHIKL [46F_47I_49N_50Q_52G_53R_54G_55F_67L_, Q9UKT9] | -3.02 | -3.8 | -3.62 | -2.96
FVCNQCGRLFTQKGNLLRHIKL [46F_47V_49N_50Q_52G_53R_54L_55F_67L_, Q9UKT9] | -1.99 | -2.78 | -1.99 | -1.68
FACPVCGAAFTQKGNLLRHIKL [46F_47A_49P_50V_52G_53A_54A_55F_67L_, Q9UKT9] | 3.6 | 2.87 | 1.74 | 1.56
FRCPVCGAAFTQKGNLLRHIKL [46F_47R_49P_50V_52G_53A_54A_55F_67L_, Q9UKT9] | 2.21 | 2.41 | 2.44 | 2.31
FVCDVCGAAFTQKGNLLRHIKL [46F_47V_49D_50V_52G_53A_54A_55F_67L_, Q9UKT9] | -0.53 | 1.92 | 0.755 | 1.42
FYCDVCGAAFTQKGNLLRHIKL [46F_47Y_49D_50V_52G_53A_54A_55F_67L_, Q9UKT9] | 2.59 | 2.94 | 1.59 | -1.42
FWCDVCGAAFTQKGNLLRHIKL [46F_47W_49D_50V_52G_53A_54A_55F_67L_, Q9UKT9] | 2.61 | 3.37 | 1.17 | -0.68
FLCPVCGAAFTQKGNLLRHIKL [46F_47L_49P_50V_52G_53A_54A_55F_67L_, Q9UKT9] | 0.86 | 0.132 | 1.81 | 1.42
